This is a sample that favours compounds with a hit; in the whole collection about 0.51% have one here.
p-CIP stab down = p/CIP protein destabilization; Q05BA5; decrease of EGFP signal, % at 10 µM; 290,000 compounds, 0.01% hits; F442A p/CIP-EGFP cells, EGFP fluorescence, 16 h; AID 1984;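 active means EGFP signal decrease of at least 30% at 10 µM or well 3 SD below plate mean, unless failing retest; inactive means the rest, including hits failing retest or dose response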
AddAB inh = less growth of phage-infected E. coli with AddAB; 330,000 compounds, 0.29% hits; E. coli expressing H. pylori AddAB, absorbance growth; inhibition, % at 11.9 µM; in the data active means inhibition above about 12%
E coli growth-1 = reduces bacterial viability in AddAB counter-screen. 330,000 compounds, 0.27% hits. E. coli V3065 growth, OD600 absorbance, 18 h. inhibition, % at 11.9 µM;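 active means inhibition above the campaign's mean inhibition across all tested compounds plus 3 SD, cut at about 9.9% in these data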;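 further: uninfected addAB+ strain grown without phage in ampicillin broth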
Tat export inh = blocks Tat-dependent protein export in E. coli; 340,000 compounds, 0.036% hits; inhibition, % at 10 µM; E. coli MC4100 TorA-mCherry Tat export, fluorescence;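 active means mean replicate inhibition at least 50% and at least half of replicates individually reaching 50%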;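 further: exported cargo escapes ClpAP degradation while cytoplasmic cargo is degraded and loses fluorescence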
E coli growth-2 = E. coli growth inhibition. Escherichia coli growth, OD600, 23 h; active compounds read low. OD600 absorbance (concentration not given with the values). 330,000 compounds, 0.21% hits. AID 1053175;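 active means OD600 absorbance below the run mean of sample wells minus 3.6 SD, in any replicate, cut at about 0.56 in these data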
phage Ecoli inh = E. coli growth loss with phage present; 360,000 compounds, 0.26% hits; growth absorbance; inhibition, % at 11.9 µM; in the data active means inhibition above about 11%
AddAB confirm = growth loss of T4-infected E. coli expressing H. pylori AddAB, confirmed. shares compounds with AddAB inh. E. coli V3065 expressing H. pylori AddAB, T4 phage, OD; T4 phage with gene 2 nonsense mutations. inhibition, % at 11.9 µM. 880 compounds, 64% hits. AID 488942;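 active means mean inhibition above a set limit taken from the earlier primary screen, cut at about 13% in these data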;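 further: higher means less bacterial growth since AddAB block lets phage replicate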
RecBCD counter = counter-screen: growth loss of RecBCD+ E. coli with mutant T4 phage. shares compounds with AddAB inh. E. coli V66 + mutant T4 phage, OD growth. inhibition, % at 11.9 µM. 880 compounds, 73% hits. AID 488955;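 active means mean inhibition above the mean of solvent-only control wells plus 3 SD, cut at about 4% in these data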;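 further: optical density read after an 18 h incubation at 37 °C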
Bact viability = reduces bacterial viability, AddAB inhibitor counter-screen. shares compounds with AddAB inh. absorbance (AddAB counterscreen). inhibition, % at 11.9 µM. 880 compounds, 35% hits. AID 488956; in the data active means inhibition above about 25%
Large screens that a line does not name were inactive (follow-up assays come after a bar, where shown).

CCCCN1C(=N)N([C@@H](CN2CCC[C@H]2CN2C(N)=NC[C@@H]2Cc2ccccc2)C(C)C)C[C@H]1Cc1ccccc1	none (no result: p-CIP stab down, E coli growth-2)
CCC(=O)NC(=S)Nc1ccc(NC(=S)NC(=O)c2ccc(C)cc2)cc1	none
COc1cc2c(cc1OC)-c1nnc(C)n1C1(CCCC1)C2	AddAB inh 24.1, E coli growth-1 11.5 | AddAB confirm inactive | RecBCD counter inactive | Bact viability inactive
COc1cc(C2c3cc4c(cc3C(OC3OC5COC(C)OC5C(O)C3O)C3COC(=O)C23)OCO4)cc(OC)c1O (stereo unspecified)	none (no result: p-CIP stab down, AddAB inh, E coli growth-1, Tat export inh, phage Ecoli inh)
CC(c1ccc(F)cc1)n1cc(C(=O)NCCN(C)C)nn1 (stereo unspecified)	none
CCCCCCC(=O)O	none (no result: p-CIP stab down)
CCOc1ccc(Br)cc1S(=O)(=O)Nc1cccc(S(=O)(=O)N(C)C)c1	none
c1ccc(-c2cccc(-c3ccccn3)n2)nc1	AddAB inh 34, E coli growth-1 35 (no result: phage Ecoli inh) | AddAB confirm 46 | RecBCD counter 36 | Bact viability 30
COC(=O)[C@]12C[C@H](CC(=O)N3CCN(C(=O)c4ccco4)CC3)C(=O)N(CCC3=CCCCC3)C1=C[C@H](C(C)(C)C)O[C@@H]2C	none (no result: p-CIP stab down, AddAB inh, E coli growth-1, Tat export inh, E coli growth-2)
Cc1nc2sc(C(c3ccco3)N3CCN(C(c4ccccc4)c4ccccc4)CC3)c(O)n2n1 (stereo unspecified)	AddAB inh 37, E coli growth-1 22 | AddAB confirm inactive | RecBCD counter inactive | Bact viability inactive
COc1cc(C)ccc1OCC(=O)Nc1ccc2c(c1)OCO2	none (no result: p-CIP stab down)
O=C(CN1CCCCC1)NC1CCc2cc3c(cc21)CCC3 (stereo unspecified)	none (no result: p-CIP stab down)
COc1ccccc1-[n+]1c(C)cc(/C=C2\Sc3ccccc3N2C)cc1C	AddAB inh 22.9, E coli growth-1 19.4, E coli growth-2 0.356, phage Ecoli inh 13.3 | AddAB confirm 33.3 | RecBCD counter 17.6 | Bact viability 29.7
O=C(COc1ccc([N+](=O)[O-])cc1)NNC(=S)NC(=O)c1ccc(Br)cc1	AddAB inh 98, E coli growth-1 96 | AddAB confirm inactive | RecBCD counter inactive | Bact viability inactive
COc1ccc(Cl)cc1NC(=O)CN(C)C(=O)c1cc(=O)c2ccccc2o1	none (no result: p-CIP stab down)
O=C(CNC(=S)N(CCCN1CCOCC1)Cc1cccs1)NCCN1CCOCC1	none
Cc1cc(C(=O)N2C(C)CCCC2C)no1 (stereo unspecified)	none
COC1C(OC(N)=O)C(O)C(Oc2ccc3c(O)c(NC(=O)c4ccc(O)c(CC=C(C)C)c4)c(=O)oc3c2C)OC1(C)C (stereo unspecified)	E coli growth-2 0.38 (no result: p-CIP stab down, AddAB inh, E coli growth-1, Tat export inh, phage Ecoli inh)
O=[N+]([O-])c1ccc(C=NNC(=S)Nc2ccccc2F)o1	none (no result: p-CIP stab down, AddAB inh, E coli growth-1, Tat export inh, phage Ecoli inh)
CN(Cc1ccccc1)C(=O)COC(=O)c1ccc(Br)o1	none (no result: p-CIP stab down)
O=C(Cn1ccc(C(F)(F)F)n1)Nc1cccc(S(=O)(=O)N2CCCCC2)c1	AddAB inh 35, E coli growth-1 24 | AddAB confirm inactive | RecBCD counter inactive | Bact viability inactive
O=S(=O)(Nc1cccc2ncccc12)c1cccs1	AddAB inh 18 (no result: phage Ecoli inh) | AddAB confirm inactive | RecBCD counter 5.2 | Bact viability inactive
O=C1c2ccccc2C(O)(c2ccccc2)N1c1ccc([N+](=O)[O-])cc1Cl (stereo unspecified)	none (no result: p-CIP stab down, AddAB inh, E coli growth-1)
Cc1ccc(C(=O)NC(=S)NNC(=O)COc2ccc([N+](=O)[O-])cc2)cc1	none
CC(C)Cc1cc(C(=O)NCCN2CCOCC2)no1	AddAB inh 19 | AddAB confirm inactive | RecBCD counter inactive | Bact viability inactive
Cc1ccc(C=NNC(=O)CSc2nnc(-c3ccccc3)n2-c2ccc(Cl)cc2)o1	none (no result: p-CIP stab down, AddAB inh, E coli growth-1, Tat export inh, phage Ecoli inh)
O=C(Nc1nc(-c2cccs2)c(C(=O)C(F)(F)F)s1)c1ccccc1	none
Cn1c(/C=C/c2ccc([N+](=O)[O-])o2)nc2ccccc2c1=O	AddAB inh 63, E coli growth-1 79, E coli growth-2 0.44 (no result: phage Ecoli inh) | AddAB confirm 99 | RecBCD counter 29 | Bact viability 100
COC(=O)NN=Cc1ccc([N+](=O)[O-])s1	none (no result: p-CIP stab down, AddAB inh, E coli growth-1, Tat export inh, phage Ecoli inh)
Cc1cc(C)c(S(=O)(=O)/N=C2/C=C(Sc3ncn[nH]3)C(=O)c3ccccc32)cc1C	phage Ecoli inh 11 (no result: E coli growth-2)
O=C(COC(=O)CCc1ccc(S(=O)(=O)N2CCOCC2)cc1)NC1CCCCCC1	none
CN1CCN(C(=O)/C=C/c2ccccc2)CC1	none
O=C(C1CCCN(c2ncnc3c2nc2n3CCCCC2)C1)N1CCN(c2cccc(Cl)c2)CC1 (stereo unspecified)	none
O=C(CSc1nc2ccccc2o1)Nc1ccc(N2CCOCC2)cc1	AddAB inh 13, E coli growth-1 13 | AddAB confirm 15 | RecBCD counter 9.7 | Bact viability inactive
CNCC(CC1CCCCC1)NCC(Cc1ccccc1)NCCC12CC3CC(CC(C3)C1)C2 (stereo unspecified)	E coli growth-2 0.06 (no result: p-CIP stab down, AddAB inh, E coli growth-1, Tat export inh, phage Ecoli inh)
Nc1ncnc2c1ncn2[C@@H]1O[C@H](CNC(=O)[C@@H](N)Cc2ccccc2)[C@@H](O)[C@H]1O	none (no result: p-CIP stab down)
O=C(COc1ccc(Cl)cc1[N+](=O)[O-])NC1CCCCC1	AddAB inh 35, E coli growth-1 20 | AddAB confirm inactive | RecBCD counter inactive | Bact viability inactive
CCc1cccc(NC(=O)Nc2cccs2)c1	none
O=[N+]([O-])c1cc(-c2ncccn2)cs1	AddAB inh 17, E coli growth-1 13 | AddAB confirm 100 | RecBCD counter 8.6 | Bact viability 27
O=C(CN1CCCc2ccccc21)N/N=C/c1ccccc1	none (no result: E coli growth-2)
COc1cc(-c2coc3c(C(=O)NCc4ccncc4)cccc23)ccc1O	none (no result: p-CIP stab down, AddAB inh, E coli growth-1, Tat export inh, E coli growth-2)
CCCNC(=O)c1cn(CC)c2cc(N3CCN(C(=O)c4ccco4)CC3)c(F)cc2c1=O	AddAB inh 94, E coli growth-1 58, E coli growth-2 0.089 | AddAB confirm 99 | RecBCD counter inactive | Bact viability 58
O=C1c2c(O)ccc(O)c2C(=O)c2c(NCCNCCO)ccc(NCCNCCO)c21	AddAB inh 31, E coli growth-1 32 (no result: p-CIP stab down) | AddAB confirm 52 | RecBCD counter inactive | Bact viability 51
COc1ccccc1C(=O)NNC1CC(=O)N(c2ccc3c(c2)OCCO3)C1=O (stereo unspecified)	none
CCn1cc(C(=O)NCc2cccc(F)c2)c(=O)c2cc(F)c(N3CCN(C(=O)c4ccco4)CC3)cc21	AddAB inh 95, E coli growth-1 70, E coli growth-2 0.41 | AddAB confirm 98 | RecBCD counter inactive | Bact viability 62
NS(=O)(=O)c1cccc(NC(=O)Nc2ccc(Cl)cc2)c1	none
NC(=O)c1c(NC(=O)c2ccc([N+](=O)[O-])o2)sc2c1CCCC2	AddAB inh 23, E coli growth-1 18 | AddAB confirm 98 | RecBCD counter 8.8 | Bact viability 28

Screens as filed in PubChem.
